IMPase cell inh – IMPase inhibition in cells; P97697; CHO-M1 cells, IP1 accumulation, HTRF TR-FRET ratio; inhibition (IP1 accumulation), % at 46.1 µM; 120,000 tested, under 10 active; AID 901; active means well fitted curve in the direction sought with a large enough effect in the signal ratio, not every such curve was filed as active; inconclusive means small, poorly fitted or top-dose-only effect, or a change in a side signal; inactive means no such curve, though single readings can be large or run the other way; the % refers to the signal ratio;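 further: cells stimulated with carbachol in lithium chloride buffer; plate controls were DMSO basal wells for no effect and reference inhibitor wells for full effect; higher means more IMPase inhibition seen as more IP1 and lower FRET ratio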
Target sequence (P97697 whole entry, looked up): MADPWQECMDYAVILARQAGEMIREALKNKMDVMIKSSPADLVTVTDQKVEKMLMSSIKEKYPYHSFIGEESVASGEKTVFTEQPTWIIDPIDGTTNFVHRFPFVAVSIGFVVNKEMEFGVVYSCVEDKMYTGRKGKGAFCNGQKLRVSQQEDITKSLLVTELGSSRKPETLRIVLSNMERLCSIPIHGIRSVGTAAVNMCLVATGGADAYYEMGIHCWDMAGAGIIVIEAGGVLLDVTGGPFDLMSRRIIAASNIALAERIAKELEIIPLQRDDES
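Seeded CHO-M1 cells were dosed with compound at up to 46 uM, stimulated with carbachol for 30 min, then lysed in IP-One detection reagents. Higher IP1 lowers the TR-FRET signal.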
PNC assembly inh – perinucleolar compartment assembly inhibition; activity change (PNC), negative = inhibition, % at 10 µM; PC3M PTB-GFP, PNC prevalence imaging, 16 h; stronger effect = lower value; 3.1% of 140,000 active;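 active means readout at or below -70, meaning at least 70% loss of cells showing the perinucleolar compartment, a nuclear body marking cancer cells; inconclusive means readout between -30 and a set limit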;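 further: plate controls were DMSO wells for no effect and camptothecin positive control wells for full effect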
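Read-out is percentage of cells bearing a perinucleolar compartment, from automated 20x imaging of fixed, Hoechst-stained PC3M PTB-GFP cells. Cells were seeded 4 h, then exposed 16 h to compound (23 nl of library stock) in duplicate plates.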
HTT cytoprotect – cytoprotection in Huntington HTT-Q103 PC12 cell model; PC12 HTT-Q103 induced, cytoprotection, ATP luminescence, 40 h; Potency, µM (top dose mostly 56.4 µM), for inactives: cytoprotection (ATP increase), actives largely listed as activators; 0.14% of 230,000 active; further: potency means the concentration at half of the fitted maximal effect; % of control where 0% means no effect; nearly all actives have a fitted effect of over 45% in size
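Cells were plated at 1500 per well in phenol red-free DMEM with 5% equine and 5% calf serum. Tebufenozide (100 nM final) and compounds were added, then ATPlite reagent, and luminescence was read.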
HTT aggregate – reduces HttQ103-GFP aggregates in PC12 cells; PC12 HttQ103-GFP aggregates, Acumen cytometry, 40 h; Potency, µM (titrated, usually from 46.1 µM), for the others: top-dose activity change, negative = inhibition, hits mostly inhibitors; 1.1% of 220,000 active; further: potency means the concentration at half of the fitted maximal effect; on the % scale 0 is the no-effect control and ±100 the full control effect; nearly all actives have a fitted effect of over 60% in size
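Using laser scanning cytometry, GFP-positive aggregates were counted after lysis of PC12 cells induced with 100 nM tebufenozide to express HTT exon 1 Q103–GFP. Compounds were tested in titration.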
IMPase Li inh – cell-permeable IMPase inhibitors with lithium potentiation; CHO-M1 cells, IP1 TR-FRET (IP-One), carbachol + lithium; Potency, µM (series often up to 59.4 µM), inactives show at the highest dose activity, negative = IMPase inhibition, actives largely listed as inhibitors; 0.35% of 210,000 active;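 further: IP1 builds up when IMPase is blocked and the TR-FRET signal falls; potency means the concentration at half of the fitted maximal effect; plate controls were basal vehicle for no effect and high inhibitor control for full effect; nearly all actives have a fitted effect of over 50% in size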
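CHO cells stably expressing M1 receptor (2000/well, cultured 16–30 h) treated 30 min at 37C with compound plus low lithium. Cytosolic IP1 by TR-FRET (665/620 ratio and 620 channel) after 10 min lysis; AC50 by Hill fit.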
NPSR antag – antagonists of human neuropeptide S receptor cAMP signaling; CHO-NPSR cells, cAMP TR-FRET, antagonist mode; 1% of 220,000 active; Q6W5P4; Potency, µM (top dose mostly 38.3 µM), inactives show at the top dose activity change, negative = inhibition, usual class: inhibitors; further: potency means the concentration at half of the fitted maximal effect; on the % scale 0 is the no-effect control and ±100 the full control effect; nearly all actives have a fitted effect of over 50% in size
* hit, by the source's call; ? = inconclusive; . = no result given; ! = not active in a repeat; [ ] = remark or other dose. Sampled rows, rich in hits. Any-hit rate of the full collection: about 3.4%. Unless noted, the call rests on the fitted dose curve; in most records, active means well fitted curve in the direction sought with a large enough effect; inconclusive means small, poorly fitted or top-dose-only effect, or another doubt; inactive means no such curve, though single readings can be large; an effect the other way counts as inactive or inconclusive.

SMILES | IMPase cell inh | PNC assembly inh | HTT cytoprotect | HTT aggregate | IMPase Li inh | NPSR antag
COc1ccc2c(c1)C(=O)[C@H](OC(=O)Nc1ccc(OC(F)F)cc1)[C@@H](c1ccc(OC)c(Br)c1)O2 | . | . | 17% | . | 0% | .
Cc1cnc(NC(=O)COc2cccc3c2OC(C)(C)C3)s1 | 2 | -95* | 16% | 7% | -5%[38.3 µM] | -9%[46.1 µM]
COc1cc(/C=N/NC(N)=O)ccc1OCC(=O)Nc1cc(C)c(C)cc1Br | . | . | . | . | 3% | 5%
Cc1ccc(S(=O)(=O)NCCNC(=O)c2cc(OCC(F)(F)F)ccc2OCC(F)(F)F)cc1 | -9 | ? | 0% | 9% | 11µM* | 0%[46.1 µM]
COC(=O)c1ccccc1NC(=O)CN(c1ccc(Cl)cc1)S(=O)(=O)c1ccc(OC)cc1 | -1 | . | . | . | . | .
COC(=O)N1CCC2(CCN(C(=O)Nc3ccc(OC)cc3)CC2)CC1 | . | . | -30% | . | -13% | .
CC(=O)NS(=O)(=O)c1ccc(NC(=O)c2cc(-c3ccc(C)c(C)c3)nc3ccccc23)cc1 | 7 | -96* | -39% | ? | -2%[38.3 µM] | ?
CN(C)S(=O)(=O)c1cccc(-c2cn3cc(Cl)ccc3n2)c1 | -5 | -83* | -1%[10 µM] | -9%[9.22 µM] | 5%[38.3 µM] | -15%[46.1 µM]
CCN(CC)C(=O)CSc1nc(N)c(C#N)c(-c2cccs2)c1C#N | -2 | ? | -13%[10 µM] | -21% | -30% | -3%[46.1 µM]
O=C(COC(=O)/C=C/c1cccc(Cl)c1)NCCC1=CCCCC1 | 3 | ? | 33%[10 µM] | 6% | -8% | 25%
CN1CCN(C(=O)c2ccc(CN3CCOCC3)cc2)CC1 | 1 | -93* | 2% | 16% | -16%[38.3 µM] | -10%[46.1 µM]
COc1ccc2[nH]c(=O)c(CN(Cc3cccs3)C(=S)Nc3cccc(C)c3)cc2c1 | 6 | -100* | -26%[10 µM] | 3% | 1% | ?
CCN(CC)S(=O)(=O)c1ccc(NC(=O)c2ccc(Sc3nncn3C)c([N+](=O)[O-])c2)cc1 | 2 | -6 | -1%[1.9 µM] | 27% | 5% | 11%
COC(=O)[C@@]1(Cc2ccccc2-c2ccco2)C=C[C@H](C)[C@@H](c2ccccc2)N1C(=O)C(F)(F)F | . | . | 10µM* | . | 25% | .
Cc1cc2n(n1)SC(Nc1cccc3ccccc13)N2 (stereo not drawn) | -22 | -18 | 15%[1.9 µM] | -13% | -2% | -6%[46.1 µM]
Clc1ccc(CSC2=NCCN2)cc1Cl | . | . | 5%[10 µM] | . | -2% | .
CCN(CC)CCCNC(=O)CN1C(=O)CSc2ccc(S(=O)(=O)N3CCOCC3)cc21 | . | -113* | . | 5% | -1% | 14%
CN1C(=O)C2(OCC(COc3ccc(Cl)cc3)O2)c2ccccc21 (stereo not drawn) | 0 | -14 | 11% | 1µM* | 11%[38.3 µM] | -9%[46.1 µM]
CCCCn1c(SCC(=O)OCC)nc2c1c(=O)[nH]c(=O)n2C | -9 | -119* | -2% | 11% | 3% | 20%
COc1ccc(/C=C/N(CCc2ccc(OC)c(OC)c2)C(=O)c2ccccn2)cc1 | . | . | 0%[10 µM] | . | . | .
O=C(NCc1ccccn1)Nc1ccc(Cl)c(Cl)c1 | 5 | -84* | -25%[10 µM] | ? | 14% | 10%
CNC(=O)[C@H]1O[C@@H](n2cnc3c(N)ncnc32)[C@H](O)[C@@H]1O | . | . | -6% | . | -3% | .
O=[N+]([O-])c1ccc(N=NN(CCO)CCO)cc1 | . | -11 | . | -7% | -2% | 11%
